Assay outcomes from PubChem.
Sampled rows, rich in hits. Any-hit rate of the full collection: about 21%.
HCMV antiviral: blocks human cytomegalovirus replication; HFF cells, HCMV-luciferase reporter, 72 h; active compounds read low; activity change, negative = inhibition, % at 57.5 µM; 4.5% of 410,000 active; AID 1259415; in the data active = activity change below about -60%; inconclusive = no clear call, values can overlap the other calls; inactive = above about -39%
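After 16 h attachment at 37C, HFF cells received test compound and HCMV-luciferase (1 PFU/cell); reporter luminescence read 72 h later, data normalized against buffer-only and known inhibitor Salinomycin.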
Pf growth 48h: P. falciparum growth inhibition at 48 hours (one generation); P. falciparum luciferase growth in erythrocytes, 48 h; Potency, µM (doses to about 28.7 µM), actives largely listed as inhibitors; 5.9% of 310,000 active
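Compounds are pin-transferred into medium, infected erythrocytes (2% hematocrit, 0.1% parasitemia final) are added, and plates sit one parasite generation at 37 C in 5% CO2. Detection reagent is then added and luminescence measured.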
HCV inhibitor: blocks hepatitis C virus. AID 651820. Potency, µM (series often up to 41.8 µM), actives largely listed as inhibitors. Huh7.5.1 HCVcc-Cre infection, luciferase reporter, 44 h. 3.4% of 340,000 active
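HCVcc-Cre virus at an moi near 0.5 was added right after compound to cells cultured 4 h from seeding (1,000 cells/well). Luciferase activity was determined 44 h later, 15 min after substrate addition at RT.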
Shiga inhibitor: blocks Shiga toxin action in Vero cells. Vero cells, Shiga toxin protein synthesis inhibition reporter. inhibition, % at 38.7 µM. 9.2% of 290,000 active. AID 2315; in the data active = inhibition mostly above about 28%, no sharp cut-off; inactive = mostly below about 43%
Pf growth 96h: P. falciparum growth inhibition at 96 hour, primary screen for plastid delayed-death inhibitors | P. falciparum luciferase reporter growth, 96 h | Potency, µM (top dose mostly 28.7 µM), hits mostly inhibitors | 6.9% of 320,000 active | AID 504834
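Parasite growth measured via integrated firefly luciferase reporter in P. falciparum. Infected erythrocytes at 2% hematocrit, 0.05% parasitemia final were treated 96 hours at 37 C under 5% CO2, and luminescence was read.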
CHX counter: counter-screen for Shiga toxin inhibitors: cycloheximide protein synthesis inhibition; cell reporter, cycloheximide protein synthesis inhibition counterscreen; max response, %; 12% of 300,000 active; AID 2314; in the data active = max response mostly above about 13%, no sharp cut-off; inactive = mostly below about 14%; also: read at 38.3 µM for the half of the compounds with a filed dose
Hits are given with their value; . = inactive; ? = inconclusive; / = not tested or not shown; [ ] = remark or other dose. Unless noted, calls follow the shape of the dose curve; as a rule, active = well fitted inhibition curve with a large enough effect; inconclusive = small, poorly fitted or top-dose-only effect, or another doubt; inactive = no such curve, though single readings can be large or run the other way.

SMILES	HCMV antiviral	Pf growth 48h	HCV inhibitor	Shiga inhibitor	Pf growth 96h	CHX counter
CCOc1ccc(NC(=O)NCc2cccn2Cc2ccccc2)cc1	.	/	/	/	/	/
CCC(C)Sc1nc2c(c(=O)[nH]1)C(c1cccs1)C1=C(CCCC1=O)N2 (configuration not stated)	-93	?	.	.	?	.
COc1ccc(NS(=O)(=O)c2cc(OC)ccc2NC(=O)c2cc(C)oc2C)cc1	.	?	4.47µM	.	?	.
CCOC(=O)c1cc(-c2ccc3c(c2)OCCO3)n[nH]1	.	.	.	61	.	48
CCc1c(C)nc2ncnn2c1NCc1cccs1	-69	.	.	.	.	.
COc1cccc(NC(=O)CCc2c(C)nc3c4cccnc4nn3c2C)c1	.	/	/	/	/	/
COc1ccc2[nH]c(=O)c(CN(C(=O)c3cccc(Cl)c3)c3ccccc3OC)cc2c1	.	/	/	/	/	/
CCOC(=O)c1nnn(-c2nonc2N)c1-c1ccc(Br)cc1	.	?	.	.	.	.
COc1ccc(CCN2CC(C(=O)N(C)Cc3ccc(C)o3)CCC2=O)cc1 (configuration not stated)	.	.	.	74	.	38
Cc1cc2n(n1)SC(Nc1ccccc1)N2 (configuration not stated)	.	.	.	.	.	31.7
CCCCNC(=S)N/N=C/c1sccc1C	.	?	.	.	?	.
O=C(Nc1ccncc1)c1cccc(S(=O)(=O)N2CCN(c3ccc(F)cc3)CC2)c1	-71	?	?	/	12µM	/
Cc1c(C(=O)Nc2ccccc2Cl)oc2ccc(S(=O)(=O)N3CCCCC3)cc12	.	/	/	/	/	/
O=C(N/N=C\c1ccccc1OCc1ccccc1)c1ccco1	.	8.3µM	.	40	?	32
CCOc1ccc(C(=O)NC2=NCCS2)cc1	.	.	/	83	.	27
O=C(CN1CCN(C(C(=O)Nc2cc(C(F)(F)F)ccc2Cl)c2ccccc2)CC1)NC1CC1 (configuration not stated)	.	/	?	/	/	/
CCC1CCCCN1C(=O)Cn1c(=O)oc2cc(S(=O)(=O)N3CCCCC3)ccc21 (configuration not stated)	.	/	/	/	/	/
Cc1ccc2c(c1)cc(CN(Cc1ccco1)C(=O)COc1ccccc1)c1nnnn12	.	?	.	65	.[5.75 µM]	26
COc1ccc(-c2cc(C(=O)Nc3c(C)nn(Cc4ccc(F)cc4)c3C)no2)cc1OC	.	/	/	/	/	/
O=C(/C=C/c1ccccc1)Nc1cc(-c2nc3ccccc3o2)ccc1Cl	.	/	/	/	/	/
Cc1cc(N/N=C/c2ccc(O)cc2O)nc(-n2nc(C)cc2C)n1	?	1.9µM	?	.	?	.
Cc1nn2c(CN(C(=O)COc3ccccc3)c3ccccc3)nnc2c2ccccc12	-67.8	?	.	.	.	.
COC(CNC(=O)C1CCCN1C(=O)OCc1ccccc1)OC (configuration not stated)	.	.	.	.	.	.
COC(=O)C1=C(C)N(Cc2ccccc2C(F)(F)F)C(=NCc2ccc3c(c2)OCO3)NC1c1cccc(Cl)c1 (configuration not stated)	.	/	/	/	/	/
CCCCN1CCCc2cc(CN(CCCN3CCOCC3)C(=O)Nc3ccc(CC)cc3)ccc21	.	/	/	/	/	/
SMILES	HCMV antiviral	Pf growth 48h	HCV inhibitor	Shiga inhibitor	Pf growth 96h	CHX counter
Cc1ccc(Cn2c(C)c(CNCCCc3ccccc3)c(C(=O)O)c2C)cc1	.	/	/	/	/	/
COC(=O)c1ccccc1C(=O)N(Cc1cccnc1)CC1CCCN(C2CCCCC2)C1 (configuration not stated)	.	?	.	.	13µM	.
CCOC(=O)N1CCC(Nc2ccc3nnc(-c4ccccc4)n3n2)CC1	.	/	14.1µM	.	.	.
COC(=O)Cc1c(C)c2cc3c(c(C)c2oc1=O)OCN(CCc1ccc(OC)cc1)C3	.	/	/	/	/	/
Cc1cc(NC(=O)CSCC(=O)N(C)Cc2cccc(Cl)c2)no1	.	.	.	/	.	/
CC1CCN(C(=O)CSCC(=O)Nc2nc(-c3cccs3)cs2)CC1	.	.	.	45	?	10
O=C(NCc1cn(-c2ccccc2)nc1-c1ccccc1)c1cc([N+](=O)[O-])cc([N+](=O)[O-])c1	?	?	.	.	?	.
Cc1ccccc1C(=O)O[C@H]1[C@H](Cc2ccccc2)NS(=O)(=O)[C@H]2CC3C=C[C@]12O3	.	/	.	/	/	/
Cc1ccc2cc3c(nc2c1)N(c1ccccc1)CC3	?	?	?	.	.	.
Cc1nn(C)c(=O)n1-c1ccc(OCc2ccccc2)cc1	/	.	.	89	.	44
Cc1ccccc1OCC(=O)NCCCNC(=O)c1ccccn1	.	.	.	.	.	.
Cc1cccc(COCC(CC(C)C)N2CCN(C(=O)c3ccc(C(F)(F)F)cc3)CCC2=O)c1 (configuration not stated)	.	10µM	?	.	?	.
OCCC1CN(Cc2cnc(-c3ccc(Cl)cc3)nc2)CCN1C1CCCC1 (configuration not stated)	?	?	7.1µM	.	?	.
CCOC(=O)[C@@H]1[C@H]2COc3ccc(Br)cc3[C@H]2N2C(=O)N(c3ccc(Br)cc3)C(=O)[C@]12C	/	?	32µM	.	?	.
CN(Cc1c(F)cccc1Cl)C(=O)C1=CC=CN2CCS(=O)(=O)N=C12	.	/	.	/	/	/
Cc1c(NC(=O)/C(=C/c2cccs2)c2cccs2)c(=O)n(-c2ccccc2)n1C	-102	.	.	.	.	.
Cc1ccc(CN2CCN(CC(C)C)C(CCO)C2)s1 (configuration not stated)	.	.	.	82	?	39
CCCCNC(=O)c1nn(-c2ccc(C)cc2)c(=O)c2c1c1ccccc1n2C	.	/	/	/	/	/
CCc1ccc(Nc2cc(C)nc3ncnn23)cc1	.	3.3µM	.	/	.	.
CCCNC(=O)C1(C)CCCN(Cc2cccc3ccccc23)C1 (configuration not stated)	.	/	/	/	/	/
COc1ccccc1C(=O)Nc1ccc2[nH]ncc2c1	.	.	.	.	7.4µM	16
COc1ccc(C(=O)C[n+]2ccc3c(c2)nc(-c2ccc(OC)cc2OC)n3C)cc1	-99.3	11.7µM	.	.	4.15µM	.
CN1/C(=C\C(=O)CSc2cccc[n+]2[O-])C(C)(C)c2ccccc21	.	.	?	.	3.3µM	.
CC(O)CCCCn1c(=O)c2c(ncn2C)n(C)c1=O (configuration not stated)	/	.	/	/	.	/
O=C(NC1CCCCC1)c1nccnc1-c1ccc(C(F)(F)F)cc1	.	/	/	/	/	/
SMILES	HCMV antiviral	Pf growth 48h	HCV inhibitor	Shiga inhibitor	Pf growth 96h	CHX counter
COc1ccccc1CNC(=O)Cc1c(C)c2c(cc(C)c3c(C)c(C)oc32)oc1=O	.	/	/	/	/	/
CC1=Nn2c(nnc2-c2cc(-c3ccccc3)n[nH]2)SC1	.	?	.	.	?	.
CC(C)(C)Nc1nc(Cl)nc(NC2CCCCC2)n1	.	.	.	.	13.1µM	.
CC(=O)c1cccc(NC(=O)CCc2nnc3ccc(NCc4ccc5c(c4)OCO5)nn23)c1	.	.	.	.	?	.
CCN(CC)CCNC(=O)c1ccc(NC(=O)c2ccc(S(=O)(=O)N3CCCCCC3)cc2)cc1	.	1.7µM	10µM	/	?	/
COc1ccccc1Nc1nc(-c2sc(NC(=O)c3ccco3)nc2C)cs1	.	12µM	?	.	9.3µM	.
